Results on nine compounds are retold here after PubChem BioAssay (Tox21).

Records with an inconclusive call do not appear. Unmarked numbers belong to inactive results. Active and inactive are the calls of the source. Unless noted, calls come from the whole dose curve; as a rule, active = well fitted curve in the direction sought with a large enough effect in the repeat runs; inconclusive = weak or mixed curves; inactive = no such curve, though single readings can be large; an effect the other way counts as inactive or inconclusive.

Test [1] can be described thus: qHTS assay to identify small molecule antagonists of the retinoid acid receptor (RAR) signaling pathway - cell viability counter screen (AID 1159551). Note: nearly all actives have a fitted effect of over 35% in size. Note: potency is the fitted concentration of half-maximal effect. The essentials:
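ATP-based viability, C3RL4 cells, 6 h at 37 C with 1 uM final retinol co-added after compound; luminescence read 30 min post CellTiter-Glo, RT.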

Test [2] in a line: qHTS assay to identify small molecule antagonists of the retinoic acid receptor (RAR) signaling pathway (AID 1159552; note: nearly all actives have a fitted effect of over 50% in size; note: potency is the fitted concentration of half-maximal effect). The procedure, abridged: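 Retinol at 1 uM final stimulated RARE-luciferase expression in C3RL4 cells exposed to test compounds for 6 hr at 37 C. Reduced luminescence, read 30 min after detection reagent, indicated pathway antagonism.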
A short description of test [3]: qHTS assay to identify small molecule agonists of the retinoic acid receptor (RAR) signaling pathway (AID 1159553). Note: potency is the fitted concentration of half-maximal effect. The procedure, abridged:
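Quantitative high-throughput format: the Tox21 10K library was tested on C3RL4 RARE-luciferase cells for 6 hr at 37 C and 5% CO2, with luminescence measured after a 30 min room-temperature reagent step.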

Test [4] is described as follows: qHTS assay to identify small molecule antagonists of the estrogen related receptor (ERR) signaling pathway from Tox21 library - cell viability counter screen (AID 1224834). Note: nearly all actives have a fitted effect of over 30% in size. Note: potency is the fitted concentration of half-maximal effect. The essentials:
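Compounds in DMSO were pinned onto ERR cells that had been incubated for 6 h, and the plates were held at 37 C for 17.5 h. CellTiter-Fluor reagent was then added and fluorescence was measured after 30 min.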
Background: Quantitative high-throughput screening tests each substance at several concentrations.

In test [5] the target is Luciferin 4-monooxygenase (Photinus pyralis) (UniProt P08659). Kind of test: qHTS assay to identify small molecule inhibitors of firefly luciferase (AID 1224835). Note: nearly all actives have a fitted effect of over 25% in size. Note: potency is the fitted concentration of half-maximal effect. The essentials:
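Biochemical qHTS: compounds run as interplate titrations against purified firefly enzyme, with D-luciferin and ATP each at its KM concentration. Light output recorded by CCD imaging.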

Test [6] in a line: qHTS assay to identify small molecule agonists of the constitutive androstane receptor (CAR) signaling pathway - cell viability counter screen (AID 1224836). Note: nearly all actives have a fitted effect of over 45% in size. Note: potency is the fitted concentration of half-maximal effect. The essentials:
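Cells were seeded and incubated 4 hrs. Compounds were added across 15 concentrations together with PK11195 at 0.75 uM final. Plates were incubated 23 hrs at 37 C. CellTiter-Fluor was added and fluorescence measured.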

Test [7] can be described thus: qHTS assay to identify small molecule antagonists of the constitutive androstane receptor (CAR) signaling pathway - cell viability counter screen (AID 1224837). Note: nearly all actives have a fitted effect of over 45% in size. Note: potency is the fitted concentration of half-maximal effect. The essentials: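 Cells are seeded, rested 4 hr at 37 C/5% CO2, dosed with compound (15-point series) and 50 nM CITCO, incubated a further 23 hr, and then CellTiter-Fluor reagent is added before fluorescence is read. The line is HepG2 with stable hCAR and CYP2B6-2.2kb.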

Test [8] has as its target Nuclear receptor subfamily 1 group I member 3 (Homo sapiens) (UniProt Q14994). Kind of test: qHTS assay to identify small molecule antagonists of the constitutive androstane receptor (CAR) signaling pathway (AID 1224838).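 Note: HepG2 cells stably expressing hCAR with CYP2B6 luciferase reporter stimulated by CITCO; nearly all actives have a fitted effect of over 40% in size.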 Note: potency is the fitted concentration of half-maximal effect. The procedure, abridged: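 Luminescence from a CYP2B6-2.2kb promoter reporter in hCAR-expressing HepG2 cells reflects CAR signaling. Cells received compounds at 15 concentrations and 50 nM CITCO (final), then incubated 24 h at 37 C/5% CO2.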

The target is the same in test [9]. Briefly: qHTS assay to identify small molecule agonists of the constitutive androstane receptor (CAR) signaling pathway (AID 1224839). Note: nearly all actives have a fitted effect of over 15% in size. Note: potency is the fitted concentration of half-maximal effect. The essentials: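 Cells were plated and incubated 4 hrs, then dosed with compounds at 15 concentrations. PK11195 was added to 0.75 uM final. After 24 hrs at 37 C, luciferase luminescence was measured.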
A short description of test [10]: qHTS assay to identify small molecule agonists of the estrogen related receptor signaling pathway with the pleiotropic PPARgamma coactivator (PGC) from Tox21 10K library (AID 1224842). Note: nearly all actives have a fitted effect of over 15% in size. The procedure, abridged: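 PGC/ERR reporter cell line, 2,000 cells per well, incubated 6 h at 37 C before 23 nL compound in DMSO was added. After 18 h at 37 C, One-Glo luminescence read following 30 min at room temperature.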

Test [11] deals with Thyrotropin receptor (Homo sapiens) (UniProt P16473). Briefly: qHTS assay to identify small molecule agonists of the thyroid stimulating hormone receptor (TSHR) signaling pathway (AID 1224843; calls by dose curve; note: nearly all actives have a fitted effect of over 45% in size). The procedure, abridged:
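HEK293/TSHR, 800 cells/well; cpd 30 min RT; add cAMP-d2 + anti-cAMP-cryptate, 1 h RT; fluorescence read on plate reader. 15-pt titration, n=3.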

Test [12] can be described thus: qHTS assay to identify small molecule antagonists of the estrogen related receptor signaling pathway with the pleiotropic PPARgamma coactivator (PGC) from Tox21 10K library (AID 1224841; call rule not given here; note: actives are mostly falling curves and most rising ones were filed inactive; nearly all actives have a fitted effect of over 50% in size; note: potency is the fitted concentration of half-maximal effect). The essentials:
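Cells stably carrying the PGC/ERR reporter, seeded at 2,000 per well, received pin-transferred compounds 6 h post-plating. Exposure lasted 18 h at 37 C. Signal: One-Glo luminescence.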

Test [13] in a line: qHTS assay to identify small molecule antagonists of the estrogen related receptor signaling pathway with the pleiotropic PPARgamma coactivator (PGC) from Tox21 10K library - cell viability counter screen (AID 1224840; active = well fitted cell-killing curve with a large enough effect in the repeat runs, not every such curve was filed as active; note: nearly all actives have a fitted effect of over 40% in size). The essentials: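 Cell viability is measured by CellTiter-Fluor fluorescence in PGC/ERR cells that receive compounds after a 6-hour attachment period and are then incubated 17.5 hours at 37 C.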

Test [14] is described as follows: qHTS assay to identify small molecule agonists of the hypoxia (HIF-1) signaling pathway - cell viability counter screen (AID 1224844; calls by dose curve; note: nearly all actives have a fitted effect of over 50% in size). The procedure, abridged:
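Viability counter screen: HRE-bla ME-180 cells plated 5 hrs before compound addition, treated 17 hrs at 37C and 5% CO2, then CellTiter-Glo added after the FRET reporter read; luminescence after 30 min.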

Test [15] can be described thus: qHTS assay to identify small molecule antagonists of the estrogen related receptor (ERR) signaling pathway (AID 1224819; note: nearly all actives have a fitted effect of over 50% in size; note: potency is the fitted concentration of half-maximal effect). The essentials: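 ERR reporter cell line (NTP) plated at 2,000 cells/well, settled 6 h at 37C/5% CO2, then exposed to LOPAC compounds for 18 h at 37C. One-Glo luciferase luminescence read after 30 min at room temperature.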
Test [16] is described as follows: qHTS assay to identify small molecule agonists of the estrogen related receptor (ERR) signaling pathway (AID 1224820). The essentials:
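Following a 6 h settling period, 2,000 ERR cells per well receive DMSO-dissolved compounds by pin tool and incubate 18 h at 37 C; agonist activity is scored from One-Glo luminescence read 30 min post-addition.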

A short description of test [17]: qHTS assay to identify small molecule agonists of the estrogen related receptor signaling pathway with the pleiotropic PPARgamma coactivator (PGC) (AID 1224823). The essentials: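 In this quantitative high-throughput screen, an 18 h, 37 C treatment of PGC/ERR cells with compounds in DMSO preceded a One-Glo luminescence read taken after 30 min at room temperature.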

A short description of test [18]: qHTS assay to identify small molecule antagonists of the estrogen related receptor (ERR) signaling pathway - cell viability counter screen (AID 1224818).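 Note: series mostly up to about 46 µM; viability measured after 17.5 h of compound exposure.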 The procedure, abridged: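 Quantitative high-throughput viability counter screen in ERR cells. Compounds (DMSO) incubated 17.5 h at 37 C; read-out was CellTiter-Fluor fluorescence.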
Test [19] is described as follows: qHTS assay to identify small molecule antagonists of the estrogen related receptor signaling pathway with the pleiotropic PPARgamma coactivator (PGC) cell viability counter screen (AID 1224822; note: series mostly up to about 46 µM). The essentials: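 Cytotoxicity in the PGC/ERR cell line is assessed with CellTiter-Fluor, read as fluorescence intensity 30 min after reagent addition, following 17.5 h compound treatment at 37 C.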

Chain of Luciferin 4-monooxygenase (Photinus pyralis) (P08659 whole entry, looked up): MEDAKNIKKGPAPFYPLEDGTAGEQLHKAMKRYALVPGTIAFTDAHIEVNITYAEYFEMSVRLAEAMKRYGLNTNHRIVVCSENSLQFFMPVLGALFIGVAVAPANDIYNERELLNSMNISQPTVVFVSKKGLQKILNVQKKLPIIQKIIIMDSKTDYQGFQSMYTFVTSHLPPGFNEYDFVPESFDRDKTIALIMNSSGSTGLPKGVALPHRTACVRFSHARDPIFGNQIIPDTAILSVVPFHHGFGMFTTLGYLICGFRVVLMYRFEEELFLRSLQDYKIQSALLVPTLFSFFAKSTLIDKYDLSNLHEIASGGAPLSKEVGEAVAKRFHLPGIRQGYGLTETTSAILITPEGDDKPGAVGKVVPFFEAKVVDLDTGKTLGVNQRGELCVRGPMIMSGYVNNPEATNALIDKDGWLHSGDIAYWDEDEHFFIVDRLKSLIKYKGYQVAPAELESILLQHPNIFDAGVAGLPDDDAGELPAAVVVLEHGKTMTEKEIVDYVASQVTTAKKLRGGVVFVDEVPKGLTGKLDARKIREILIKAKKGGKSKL
Chain of Nuclear receptor subfamily 1 group I member 3 (Homo sapiens) (Q14994 whole entry, looked up): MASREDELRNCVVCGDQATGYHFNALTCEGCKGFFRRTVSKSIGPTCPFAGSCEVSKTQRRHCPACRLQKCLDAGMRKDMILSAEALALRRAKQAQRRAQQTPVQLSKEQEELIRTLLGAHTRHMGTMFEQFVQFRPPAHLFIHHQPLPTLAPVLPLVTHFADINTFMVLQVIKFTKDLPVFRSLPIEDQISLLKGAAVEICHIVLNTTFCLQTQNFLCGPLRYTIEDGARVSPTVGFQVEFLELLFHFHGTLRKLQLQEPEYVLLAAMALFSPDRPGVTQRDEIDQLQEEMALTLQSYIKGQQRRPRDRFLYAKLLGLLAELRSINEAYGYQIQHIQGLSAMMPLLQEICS
Chain of Thyrotropin receptor (Homo sapiens) (P16473 whole entry, looked up): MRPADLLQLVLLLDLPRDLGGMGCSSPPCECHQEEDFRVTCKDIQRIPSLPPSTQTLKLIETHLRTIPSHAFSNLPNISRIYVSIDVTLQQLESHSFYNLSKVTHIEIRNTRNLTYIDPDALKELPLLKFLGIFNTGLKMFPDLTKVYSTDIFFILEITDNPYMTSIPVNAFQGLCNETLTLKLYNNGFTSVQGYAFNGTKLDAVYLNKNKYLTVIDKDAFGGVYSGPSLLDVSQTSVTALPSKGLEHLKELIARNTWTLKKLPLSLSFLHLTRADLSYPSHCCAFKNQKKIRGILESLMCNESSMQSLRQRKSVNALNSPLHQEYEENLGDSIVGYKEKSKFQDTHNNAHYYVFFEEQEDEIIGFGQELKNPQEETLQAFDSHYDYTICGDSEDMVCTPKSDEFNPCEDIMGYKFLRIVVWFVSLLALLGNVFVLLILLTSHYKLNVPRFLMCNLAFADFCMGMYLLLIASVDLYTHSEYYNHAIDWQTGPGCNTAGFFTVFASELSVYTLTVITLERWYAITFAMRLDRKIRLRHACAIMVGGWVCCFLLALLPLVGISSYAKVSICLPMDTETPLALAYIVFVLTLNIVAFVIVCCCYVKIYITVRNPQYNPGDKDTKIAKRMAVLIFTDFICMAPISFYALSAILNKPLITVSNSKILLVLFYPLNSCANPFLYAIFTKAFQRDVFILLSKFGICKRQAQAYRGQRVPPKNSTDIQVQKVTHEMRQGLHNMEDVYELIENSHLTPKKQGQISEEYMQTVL

Regarding `NNc1nc(-c2ccccc2)cs1`, the Potency entry in test [1], in [2], in test [6], in [7], in test [8] and in [10] was “inactive” in each case. The Potency entry in [11] is “inactive”. In addition, the Potency in test [3] is 70.5 µM (active); in [4], 7.05 µM (active); in test [5], 32.6 µM (active); in test [9] it was 49.9 µM (active).
For `NNc1nc(-c2ccc([N+](=O)[O-])cc2)cs1`, the Potency in test [1] is 43.3 µM (active); in test [3], 54.5 µM (active); in test [4], 6.86 µM (active); in test [5] it was 31.7 µM (active); in test [6], 54.5 µM (active); in test [7] it was 54.5 µM (active). Also, the Potency in test [12] is 48.6 µM (active). Besides, the Potency result in test [2], in [8], in test [9] and in [10] was “inactive” each time.
In the case of `CCC(N)(CO)CO`, the Potency result in [1], in test [2], in test [3], in test [4], in [5] and in test [6] was “inactive” in each case. Also, the Potency result in test [7], in [8], in test [9], in test [13], in test [12] and in test [14] was “inactive” each time.
Regarding `CCCC(C)c1ccccc1O` (stereo unspecified), the Potency entry in [1], in test [2], in test [3], in [4], in test [5] and in test [6] was “inactive” in each case. The Potency entry in test [7], in test [8], in test [9] and in test [13] was “inactive” in each case.
With `CCCCCCCCCCCCCCCS(=O)(=O)Oc1ccccc1`, the Potency entry in test [1], in test [2], in test [3], in test [4], in test [5] and in test [6] was “inactive” each time. For the same compound, the Potency entry in [7], in test [8], in test [9], in test [13] and in test [14] was “inactive” each time.
In the case of `CC[C@@]1(O)C(=O)OCc2c1cc1n(c2=O)Cc2cc3c(CN(C)C)c(O)ccc3nc2-1`, the Potency entry in test [1], in [3], in test [5], in test [9], in test [10] and in [11] was “inactive” in each case. In addition, the Potency in test [2] is 3.76 µM (active); in [15] it was 0.75 µM (active); in test [8], 0.15 µM (active). Also, the outcome in test [16] and in test [17] was inactive.
With `CCOC(=O)/C=C(C)/C=C/C=C(C)/C=C/c1c(C)cc(OC)c(C)c1C`, the Potency result in test [1], in [2], in test [4], in test [5], in [6] and in test [7] was “inactive” each time. In addition, the Potency result in [9], in [13], in [11] and in [14] was “inactive” in each case. In addition, the Potency in [3] was 0.531 µM (active).
`C=C(C)C(=O)OCC[N+](C)(C)C`: the Potency result in test [1], in test [2], in test [3], in [4], in test [5] and in test [6] was “inactive” each time. The Potency entry in test [7], in test [8], in test [13], in [11] and in test [14] was “inactive” in each case.
`CSc1ccc(C(=O)c2[nH]c(=O)[nH]c2C)cc1`: the Potency result in test [1], in [2], in test [3], in [18], in [15] and in test [19] was “inactive” each time. Moreover, the Potency entry in test [4], in test [5], in test [6], in [7], in test [9] and in [13] was “inactive” each time. Moreover, the Potency result in [14] is “inactive”.
